FBW7 activator: activators of human E3 ligase FBW7; normalized activity (activation), % at 26.1 µM; AID 1259310; AlphaScreen FBW7–phospho-cyclin E peptide binding, activator screen; 0.13% of 650,000 active; Q969H0; in the data active means normalized activity above about 1.9%;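 further: purified mutant Fbw7 with reduced substrate affinity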
TEAD-YAP block: TEAD-YAP interaction inhibition; HEK-TIYL cells, TEAD-Gal4/YAP UAS-luciferase luminescence; inhibition, % at 9.12 µM; 1.4% of 640,000 active; AID 1259422; in the data active means inhibition above about 32%
GPR151 activ: activators of human GPR151; 1% of 650,000 active; AID 1508602; Q8TDV0; activation, % at 11.2 µM; PathHunter beta-arrestin GPR151 cells, luminescence; in the data active means activation above about 4.9%
MITF primary: blocks human microphthalmia-associated transcription factor; AlphaScreen MITF homodimerization, bead proximity signal; inhibition, % at 2.6 µM; 0.91% of 650,000 active; AID 1259374; in the data active means inhibition above about 50%
Target sequence (O75030 whole entry, looked up): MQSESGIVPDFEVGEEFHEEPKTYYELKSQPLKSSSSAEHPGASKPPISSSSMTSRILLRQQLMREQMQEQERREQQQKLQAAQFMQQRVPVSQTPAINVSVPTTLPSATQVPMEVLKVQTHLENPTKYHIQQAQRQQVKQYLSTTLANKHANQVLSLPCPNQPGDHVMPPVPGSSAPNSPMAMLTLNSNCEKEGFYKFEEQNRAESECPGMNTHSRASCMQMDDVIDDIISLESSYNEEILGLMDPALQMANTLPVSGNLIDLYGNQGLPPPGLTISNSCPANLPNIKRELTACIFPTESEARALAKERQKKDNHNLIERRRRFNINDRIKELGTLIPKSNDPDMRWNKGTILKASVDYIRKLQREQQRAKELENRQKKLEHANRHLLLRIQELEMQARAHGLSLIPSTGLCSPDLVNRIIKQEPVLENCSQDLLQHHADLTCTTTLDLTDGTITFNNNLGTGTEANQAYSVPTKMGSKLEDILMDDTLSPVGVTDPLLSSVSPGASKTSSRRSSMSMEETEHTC
Of the large screens only hits and unclear results are named; the others gave an inactive call. This is a sample that favours compounds with a hit; in the whole collection about 3.4% have one here.

CCCn1c(-c2ccc(N)cc2)nc2ccccc21	TEAD-YAP block 35
CN(C)c1ccc(-c2ccc3ccccc3n2)cc1	TEAD-YAP block 75.8
COc1cccc2c1C(=O)c1c(O)c3c(c(O)c1C2=O)C[C@@](O)(C(C)=O)C[C@@H]3O[C@H]1C[C@H](N)[C@H](O)[C@H](C)O1	TEAD-YAP block 92.7
Cc1cc(C)cc(NC(=O)Cn2ncc3c2-c2ccccc2OC3)c1	none
Cc1ccc(N2C(=N)S/C(=C/c3sccc3C)C2=O)cc1C	none
CCCN(CCC)C(=O)c1c(NC(=O)c2ccccc2Cl)sc2c1CCCCC2	none
COc1ccccc1NC(=O)CSc1nnc(-c2ccccn2)n1-c1ccccc1OC	TEAD-YAP block 42
Clc1ccccc1Cn1cccc1C1=NCCO1	none
CS(=O)(=O)c1cc(C#N)c(N2CCNCC2)nc1-c1ccc(Cl)cc1	none
O=C1CN(Cc2ccccc2)c2ccccc2N1	TEAD-YAP block 96
Cc1ccc(-c2nc(CSCC(=O)O)c(C)o2)cc1	TEAD-YAP block 81
CNC(=O)CSc1nccn1-c1cccc(C(F)(F)F)c1	none
CCOc1ccc(CCNS(=O)(=O)c2cc(-c3nnc(Nc4ccccc4)c4ccccc34)ccc2C)cc1OCC	none
CCC1=[N+](CC(=O)c2ccccc2)CCn2cccc21	FBW7 activator 2.5
CCOC(=O)C(=N/O)/C(C)=N/NC(=O)c1cc(OC)c(OC)c(OC)c1	TEAD-YAP block 41
Cc1ccc(-c2csc3nnc(SCC(=O)NCCc4ccccc4)n23)cc1	none
Nc1ncc(Br)cc1S(=O)(=O)NC1CCCCC1	none
COc1ccc(N2CCN(S(=O)(=O)c3ccccc3F)CC2)cc1	none
Cc1noc(CNC(=O)C23CC4CC(CC(C4)C2)C3)n1	none
COc1cccc(-c2ccc(SCC(=O)NCc3ccco3)nn2)c1	none
O=S(=O)(N/N=C1\CC(c2ccccc2)Oc2ccccc21)c1ccccc1 (configuration not stated)	FBW7 activator 2.7
CCOC(=O)c1c(/N=c2\oc3c(OC)cccc3cc2C(=O)Nc2cccc(C)c2)sc2c1CCCC2	none
CCN1CCN(C(=O)CN(Cc2ccccc2)S(=O)(=O)c2c(C)cc(C)cc2C)CC1	none
Fc1ccccc1Nc1nnc(SCC2CCCCO2)s1 (configuration not stated)	TEAD-YAP block 73
O=C1NC(=O)C(=Cc2ccc(OS(=O)(=O)c3ccc(Cl)cc3)cc2)C(=O)N1	none
COC(=O)c1ccc(Nc2cc(C)nc3ccc(OC)cc23)cc1	TEAD-YAP block 36.0
C=CCN1C(=O)/C(=C\c2cc(C)n(-c3ccccc3F)c2C)C(C(=O)OC)=C1C	TEAD-YAP block 36
Cn1c(/C=C/c2ccccc2)nc2ccccc21	TEAD-YAP block 93.2
COc1cc(-c2cnn3ccc(Nc4ccccc4)nc23)cc(OC)c1OC	TEAD-YAP block 47
C#CCOc1ccc(/C=C2/SC(=S)N(CCC(=O)O)C2=O)cc1	TEAD-YAP block 58.5
Cc1ccc(/C=C2\C(=O)NC(=O)N(c3ccc(F)cc3)C2=O)o1	none
COc1ccc2c(C)nc(N3CCC(NCCCOC(C)C)CC3)nc2c1	none
Cc1c(NC(=O)CSc2nnnn2-c2ccccc2)c(=O)n(-c2ccccc2)n1C	none
COc1ccc(-c2cnn3ccc(Nc4ccc(F)c(Cl)c4)nc23)c(OC)c1	none
CCc1cc(-c2oncc2-c2ccc(Br)cc2)c(O)cc1OC	TEAD-YAP block 55
CCn1c(O)c(N=NC(=O)c2ccc(C)nc2)c2ccccc21	none
COc1ccccc1CCNC(=O)Cc1ccc(N2CCC(NCc3ccon3)CC2)cc1	none
CC(=O)Nc1ccc(NC(=O)COc2ccc(Br)cc2Cl)cc1	none
COc1ccc(C2C(C#N)=C(N)N(N(C)C)C3=C2C(=O)CCC3)cc1 (configuration not stated)	none
Cc1ccc(C(C)C)c(OCCN=Cc2c(O)n(C)c(=O)n(C)c2=O)c1	TEAD-YAP block 33
CCOC(=O)c1c(NC(=O)C(F)(F)F)sc2c1CCC2	none
O=C(Oc1ccc(/C=C/c2ccncc2)cc1)c1ccco1	TEAD-YAP block 35.1
Cc1nc(NCc2ccc(F)cc2)c2c(C)c(C)sc2n1	TEAD-YAP block 34.8
O=C(Nc1ccccc1Cl)c1cc(F)ccc1[N+](=O)[O-]	TEAD-YAP block 79.8
NC1=NC(=O)/C(=C/c2ccc(-c3cccc(C(=O)O)c3)o2)S1	TEAD-YAP block 70
CCOC(=O)N1CCc2c(sc(NC(=O)/C=C/c3ccccc3)c2C#N)C1	TEAD-YAP block 35
CCCNc1nc(SC)nc2c1cnn2CCNC(=O)c1ccc(OC)cc1OC	TEAD-YAP block 36
CCCCc1ccc(NC(=O)c2ccc(N(C)S(C)(=O)=O)cc2)cc1	TEAD-YAP block 35
COCCNC(=O)C(=O)NCc1cccs1	none
COc1cccc(/C=N/NC(=O)COc2cc(C)ccc2C(C)C)c1O	TEAD-YAP block 57
Cc1ccc(NC(=O)C2(S(=O)(=O)c3ccc(Cl)cc3)CC2)cc1	none
Oc1ccc(-c2csc(NCc3ccccc3)n2)cc1O	none
CCC(=O)N1CCN(c2ccc(NC(=O)c3ccco3)cc2Cl)CC1	none
CCCCCOc1ccc(CSCCN)cc1	TEAD-YAP block 65.2
COC(=O)c1cc(S(=O)(=O)NCCc2ccccc2)c[nH]1	none
COc1ccc(/C=C2/C(=O)OCc3cc(OC)c(OC)cc32)cc1	TEAD-YAP block 45
Cc1cccn2c(=O)c3c(nc12)CCN(C(=O)Nc1cccc(F)c1)C3	none
O=C(NC(c1ccc(Cl)cc1)c1ccc2cccnc2c1O)c1ccccc1 (configuration not stated)	TEAD-YAP block 75
Cc1cc(C)nc(/N=C(\N)Nc2ccc(C(C)C)cc2)n1	TEAD-YAP block 35
CCOC(=O)c1cnc2c(OC)cccc2c1NC1CCCCC1	TEAD-YAP block 55
Cc1ccc(S(=O)(=O)Nc2cccc(N(C)S(C)(=O)=O)c2)cc1	none
COC(=O)c1ccc(-c2nc3cc(N)ccc3o2)cc1	TEAD-YAP block 72
NS(=O)(=O)c1ccc(N/N=C/c2ccc(O)c(O)c2O)c([N+](=O)[O-])c1	MITF primary 70
COc1cc(CNC(=O)c2c(C(F)(F)F)nc3c(OC)cccn23)cc(OC)c1OC	FBW7 activator 1.9
O=C(CSc1ccc(Cl)cc1)Nc1nc2ccc(-c3ccncc3)cc2s1	TEAD-YAP block 77.2
CCCCCC(=O)N1c2ccccc2NC2=C(C(=O)CC(c3ccc(N(CC)CC)cc3)C2)C1c1ccco1 (configuration not stated)	TEAD-YAP block 47
CC(C)Cc1ccc(S(=O)(=O)N2CCc3ccccc32)cc1	none

Assay outcomes (PubChem BioAssay)
